# According to the supplement of paper PMC8728848:
# This excerpt belongs to a sample that is enriched for the strongest signals.
# B1: Gal 4 (Homo sapiens), Q8K419 (protein)
# chain: MAYVPAPGYQPTYNPTLPYKRPIPGGLSVGMSVYIQGMAKENMRRFHVNFAVGQDDGADVAFHFNPRFDGWDKVVFNTMQSGQWGKEEKKKSMPFQKGKHFELVFMVMPEHYKVVVNGNSFYEYGHRLPVQMVTHLQVDGDLELQSINFLGGQPAAAPYPGAMTIPAYPAGSPGYNPPQMNTLPVMTGPPVFNPRVPYVGALQGGLTVRRTIIIKGYVLPTARNFVINFKVGSSGDIALHLNPRIGDSVVRNSFMNGSWGAEERKVAYNPFGPGQFFDLSIRCGMDRFKVFANGQHLFDFSHRFQAFQMVDTLEINGDITLSYVQI
# Legend:
# Assay in all cases: glycan array binding signal (z-score within array); higher = stronger binding
# Settings in all cases: glycan notation: IUPAC condensed, linker removed
# Fuc(a1-2)Gal = target: Fuc(a1-2)Gal
# Method in brief: (§1)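 The binding signal is a Z-score computed within each array. Data were drawn from 3228 arrays in the Consortium for Functional Glycomics database, restricted to those with a known protein sequence. Scores were averaged over arrays of the same protein sequence at different concentrations or buffers, and over linkers, and negative values can be taken as non-binding.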
# [1] = target: Fuc(a1-2)Gal(b1-3)GlcNAc(b1-3)[Fuc(a1-2)Gal(b1-3)GlcNAc(b1-6)]GalNAc
# Method in brief: as §1
# [2] = target: Fuc(a1-2)Gal(b1-3)GlcNAc6S
# Method in brief: as §1
# [3] = target: Fuc(a1-2)Gal(b1-4)GlcNAc(b1-2)Man(a1-3)[Fuc(a1-2)Gal(b1-4)GlcNAc(b1-2)Man(a1-6)]Man(b1-4)GlcNAc(b1-4)[Fuc(a1-6)]GlcNAc
# Method in brief: as §1
# [4] = target: Fuc(a1-2)Gal(b1-4)GlcNAc(b1-3)GalNAc
# Method in brief: as §1
# [5] = target: Fuc(a1-2)Gal(b1-4)GlcNAc(b1-3)[Fuc(a1-2)Gal(b1-4)GlcNAc(b1-6)]GalNAc
# Method in brief: as §1
# [6] = target: Fuc(a1-2)[Gal(a1-3)]Gal(b1-3)GalNAc
# Method in brief: as §1
# [7] = target: Fuc(a1-2)[Gal(a1-3)]Gal(b1-3)GlcNAc
# Method in brief: as §1
# [8] = target: Fuc(a1-2)[Gal(a1-3)]Gal(b1-4)Glc
# Method in brief: as §1
# [9] = target: Fuc(a1-2)[Gal(a1-3)]Gal(b1-4)GlcNAc(b1-3)GalNAc
# Method in brief: as §1
# [10] = target: Fuc(a1-2)[GalNAc(a1-3)]Gal
# Method in brief: as §1
# [11] = target: Fuc(a1-2)[GalNAc(a1-3)]Gal(b1-3)GlcNAc
# Method in brief: as §1
# [12] = target: Fuc(a1-2)[GalNAc(a1-3)]Gal(b1-3)GlcNAc(b1-2)Man(a1-3)[Fuc(a1-2)[GalNAc(a1-3)]Gal(b1-3)GlcNAc(b1-2)Man(a1-6)]Man(b1-4)GlcNAc(b1-4)GlcNAc
# Method in brief: as §1
# [13] = target: Fuc(a1-2)[GalNAc(a1-3)]Gal(b1-3)GlcNAc(b1-6)GalNAc
# Method in brief: as §1
# [14] = target: Fuc(a1-2)[GalNAc(a1-3)]Gal(b1-4)Glc
# Method in brief: as §1
# [15] = target: Gal(a1-4)Gal(b1-4)GlcNAc(b1-2)Man(a1-3)[Gal(a1-4)Gal(b1-4)GlcNAc(b1-2)Man(a1-6)]Man(b1-4)GlcNAc(b1-4)GlcNAc
# Method in brief: as §1
# Gal(b1-2)Gal = target: Gal(b1-2)Gal
# Method in brief: as §1
# Gal(b1-3)Gal = target: Gal(b1-3)Gal
# Method in brief: as §1
# [16] = target: Gal(b1-3)GalNAc(a1-3)[Fuc(a1-2)]Gal(b1-4)Glc
# Method in brief: as §1
# [17] = target: Gal(b1-3)GalNAc(a1-3)[Fuc(a1-2)]Gal(b1-4)GlcNAc
# Method in brief: as §1
# [18] = target: Gal(b1-3)[Fuc(a1-4)]GlcNAc(b1-2)Man(a1-3)[Gal(b1-3)[Fuc(a1-4)]GlcNAc(b1-2)Man(a1-6)]Man(b1-4)GlcNAc(b1-4)[Fuc(a1-6)]GlcNAc
# Method in brief: as §1
# [19] = target: Gal(b1-3)[Fuc(a1-4)]GlcNAc(b1-6)GalNAc
# Method in brief: as §1
# [20] = target: Gal(b1-4)GalNAc(a1-3)[Fuc(a1-2)]Gal(b1-4)GlcNAc
# Method in brief: as §1
# [21] = target: Gal(b1-4)GlcNAc(a1-6)Gal(b1-4)GlcNAc
# Method in brief: as §1
# [22] = target: Gal(b1-4)GlcNAc(b1-3)Gal(b1-4)Glc
# Method in brief: as §1
# [23] = target: Gal(b1-4)GlcNAc(b1-3)Gal(b1-4)[Fuc(a1-3)GlcNAc(b1-6)]Gal(b1-4)Glc
# Method in brief: as §1
# [24] = target: Gal(b1-4)GlcNAc(b1-6)[Gal(b1-3)]GalNAc
# Method in brief: as §1
# Gal3S(b1-4)GlcNAc = target: Gal3S(b1-4)GlcNAc
# Method in brief: as §1
# GalNAc(b1-3)GalNAc = target: GalNAc(b1-3)GalNAc
# Method in brief: as §1
# GalNAc(b1-4)Gal(b1-4)Glc = target: GalNAc(b1-4)Gal(b1-4)Glc
# Method in brief: as §1
# GalNAc(b1-4)GlcNAc = target: GalNAc(b1-4)GlcNAc
# Method in brief: as §1
# Kdn(a2-3)Gal(b1-4)Glc = target: Kdn(a2-3)Gal(b1-4)Glc
# Method in brief: as §1
# [25] = target: Man(a1-2)Man(a1-3)[Man(a1-2)Man(a1-6)]Man(a1-6)[Man(a1-2)Man(a1-2)Man(a1-3)]Man(b1-4)GlcNAc(b1-4)GlcNAc
# Method in brief: as §1
# [26] = target: Neu5Ac(a2-3)Gal(b1-3)GlcNAc(b1-3)Gal(b1-3)GlcNAc
# Method in brief: as §1
# [27] = target: Neu5Ac(a2-3)Gal(b1-4)GlcNAc(b1-2)Man
# Method in brief: as §1
# [28] = target: Neu5Ac(a2-3)Gal(b1-4)[Fuc(a1-3)]GlcNAc(b1-3)Gal(b1-4)[Fuc(a1-3)]GlcNAc(b1-3)Gal(b1-4)[Fuc(a1-3)]GlcNAc
# Method in brief: as §1
# [29] = target: Neu5Ac(a2-3)[GalNAc(b1-4)]Gal(b1-4)GlcNAc(b1-3)GalNAc
# Method in brief: as §1
# [30] = target: Neu5Ac(a2-6)Gal(b1-4)GlcNAc(b1-2)Man(a1-3)[Neu5Ac(a2-6)Gal(b1-4)GlcNAc(b1-2)Man(a1-6)]Man(b1-4)GlcNAc(b1-4)GlcNAc
# Method in brief: as §1
# [31] = target: Neu5Ac(a2-6)Gal(b1-4)GlcNAc(b1-2)Man(a1-6)[Man(a1-3)]Man(b1-4)GlcNAc(b1-4)GlcNAc
# Method in brief: as §1
# [32] = target: Neu5Ac(a2-6)GlcNAc(b1-4)GlcNAc
# Method in brief: as §1
# Neu5Ac(a2-8)Neu5Ac = target: Neu5Ac(a2-8)Neu5Ac
# Method in brief: as §1
# Neu5Ac(b2-6)GalNAc = target: Neu5Ac(b2-6)GalNAc
# Method in brief: as §1
# [33] = target: Neu5Ac9Ac(a2-3)Gal(b1-4)GlcNAc
# Method in brief: as §1
binder,measurement,setting,value
B1,glycan array binding signal (z-score),Fuc(a1-2)Gal,-0.2
same,glycan array binding signal (z-score),[1],-0.088
same,glycan array binding signal (z-score),[2],1.3
same,glycan array binding signal (z-score),[3],-0.202
same,glycan array binding signal (z-score),[4],-0.199
same,glycan array binding signal (z-score),[5],-0.189
same,glycan array binding signal (z-score),[6],0.833
same,glycan array binding signal (z-score),[7],2.91
same,glycan array binding signal (z-score),[8],3.5
same,glycan array binding signal (z-score),[9],-0.006
same,glycan array binding signal (z-score),[10],-0.2
same,glycan array binding signal (z-score),[11],4.09
same,glycan array binding signal (z-score),[12],1.51
same,glycan array binding signal (z-score),[13],1.99
same,glycan array binding signal (z-score),[14],9.63
same,glycan array binding signal (z-score),[15],-0.194
same,glycan array binding signal (z-score),Gal(b1-2)Gal,-0.201
same,glycan array binding signal (z-score),Gal(b1-3)Gal,0.459
same,glycan array binding signal (z-score),[16],13.2
same,glycan array binding signal (z-score),[17],2.3
same,glycan array binding signal (z-score),[18],-0.174
same,glycan array binding signal (z-score),[19],-0.193
same,glycan array binding signal (z-score),[20],2.3
same,glycan array binding signal (z-score),[21],-0.188
same,glycan array binding signal (z-score),[22],1.11
same,glycan array binding signal (z-score),[23],-0.185
same,glycan array binding signal (z-score),[24],-0.059
same,glycan array binding signal (z-score),Gal3S(b1-4)GlcNAc,-0.136
same,glycan array binding signal (z-score),GalNAc(b1-3)GalNAc,-0.182
same,glycan array binding signal (z-score),GalNAc(b1-4)Gal(b1-4)Glc,-0.211
same,glycan array binding signal (z-score),GalNAc(b1-4)GlcNAc,-0.18
same,glycan array binding signal (z-score),Kdn(a2-3)Gal(b1-4)Glc,-0.243
same,glycan array binding signal (z-score),[25],-0.178
same,glycan array binding signal (z-score),[26],0.182
same,glycan array binding signal (z-score),[27],-0.197
same,glycan array binding signal (z-score),[28],-0.198
same,glycan array binding signal (z-score),[29],-0.147
same,glycan array binding signal (z-score),[30],-0.187
same,glycan array binding signal (z-score),[31],-0.204
same,glycan array binding signal (z-score),[32],-0.205
same,glycan array binding signal (z-score),Neu5Ac(a2-8)Neu5Ac,-0.203
same,glycan array binding signal (z-score),Neu5Ac(b2-6)GalNAc,-0.196
same,glycan array binding signal (z-score),[33],-0.189
